Pf growth 96h = P. falciparum growth inhibition at 96 hour, primary screen for plastid delayed-death inhibitors | 6.9% of 320,000 active | Potency, µM (series often up to 28.7 µM), actives largely listed as inhibitors | P. falciparum luciferase reporter growth, 96 h | AID 504834
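Delayed-death screen, second-generation endpoint: infected erythrocytes, 2% hematocrit, 0.05% parasitemia final; 96 hours at 37 C, 5% CO2; luciferase detection reagent; luminescence decrease equals reduced growth.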
Shiga toxin inh = inhibitors of Shiga toxin in Vero cells; Vero cells, Shiga toxin protein synthesis inhibition reporter; inhibition, % at 38.7 µM; AID 2315; 9.2% of 290,000 active; in the data active means inhibition mostly above about 28%, no sharp cut-off; inactive means mostly below about 43%
Pf growth 48h = P. falciparum growth inhibition at 48 hours (one generation); P. falciparum luciferase growth in erythrocytes, 48 h; 5.9% of 310,000 active; AID 504832; Potency, µM (doses to about 28.7 µM), usual class: inhibitors
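Here the parasites carry a stable luciferase gene and grow inside erythrocytes in Albumax-based RPMI medium with compound for one erythrocytic cycle. Activity is scored as loss of luminescent signal.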
NS1 inh = blocks influenza NS1 protein function; Potency, µM (titrated, usually from 46.1 µM); 0.4% of 270,000 active; calls by dose curve; further: actives are rising curves; nearly all actives have a fitted effect of over 50% in size
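OD600 was taken as the measure of yeast growth restored by compound in an NS1-expressing S. cerevisiae strain. Cells had been washed out of glucose medium and diluted 1:100 into galactose -URA medium, pH 6.0.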
Sm TGR block = inhibitors of Schistosoma mansoni thioredoxin glutathione reductase; Q962Y6; purified TGR, DTNB reduction, TNB absorbance 405 nm; Potency, µM (top dose mostly 114 µM), usual class: inhibitors; 3% of 360,000 active; further: nearly all actives have a fitted effect of over 60% in size
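TGR 20 nM + NADPH 100 uM (dispensed conc.), cpd preinc 15 min RT; start with NADPH (500 uM addition) then DTNB (15 mM addition). Kinetic TNB absorbance, 405 nm filter. Four-parameter Hill fit across titration.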
Cycloheximide cs = counter-screen for Shiga toxin inhibitors: cycloheximide protein synthesis inhibition; cell reporter, cycloheximide protein synthesis inhibition counterscreen; max response, %; 12% of 300,000 active; AID 2314; in the data active means max response mostly above about 13%, no sharp cut-off; inactive means mostly below about 14%; further: read at 38.3 µM for the half of the compounds with a filed dose
Numbers stand for hits; 0 = inactive; ? = inconclusive; - = not tested or not shown; + = active, no number. In the library only some 21% were active in any assay of this set; here they are far more common. Unless noted, the call rests on the fitted dose curve; in most records, active means well fitted curve in the direction sought with a large enough effect; inconclusive means small, poorly fitted or top-dose-only effect, or another doubt; inactive means no such curve, though single readings can be large; an effect the other way counts as inactive or inconclusive.

SMILES	Pf growth 96h	Shiga toxin inh	Pf growth 48h	NS1 inh	Sm TGR block	Cycloheximide cs
CC(C)(c1ccccc1)c1ccc(OCC(O)CN2CCCC2)cc1 (stereo not drawn)	0	0	13.1µM	0	0	0
Nc1nc(CSc2ccccn2)nc(Nc2ccccc2)n1	-	69.6	0	0	0	33.0
FC(F)(F)c1cccc(NC(=S)NCc2ccccn2)c1	0	0	0	0	0	0
Cc1ccc(N2C(=O)C3C4C=CC(C4)C3C2=O)cc1C (stereo not drawn)	0	0	0	0	0	0
CCC(C)NC(=O)c1cn(CC)c2cc(N3CCN(C(=O)c4ccco4)CC3)c(F)cc2c1=O (stereo not drawn)	4.1µM	0	5.9µM	0	?	0
CCOC(=O)c1c(NC(=O)CSc2nnc(-c3c[nH]c4ccccc34)n2CC)sc2c1CCCC2	12µM	0	?	?	0	0
O=C(CCl)Nc1cccc(Oc2ccccc2)c1	4.7µM	0	?	-	11µM	0
Clc1cccc(CN2CCc3c([nH]c4ccccc34)C2)c1Cl	?	0	1.9µM	0	?	0
CCOc1ccc(Nc2nc(NCC3CCCO3)c3ccccc3n2)cc1 (stereo not drawn)	0	0	1.17µM	-	0	0
Cc1ccc(-c2nc3ccccc3[nH]2)cc1NC(=O)COc1cccc(C)c1C	-	-	-	-	0	-
c1ccc(CN2CCN(c3ncnc4c3cnn4-c3ccccc3)CC2)cc1	-	-	-	-	0	-
O=S(=O)(c1ccccc1)N1CCC(n2cnc3ccccc32)CC1	0	0	0	0	0	0
Cn1c(-c2cccc(Br)c2)n[nH]c1=O	0	0	0	0	0	0
Cc1ccc(N2C(=O)NC(=O)/C(=C\c3ccsc3)C2=O)cc1C	7.4µM	0	0	0	0	0
COc1ccccc1-c1nc2cc3ccccc3cc2nc1-c1ccccc1OC	12µM	0	?	0	0	0
CC(C)n1ncc2c(C(=O)Nc3ccc(S(C)(=O)=O)cc3)cc(C3CC3)nc21	?	-	?	-	0	-
CCC1CCCCN1C(=O)COc1cc(=O)n(C)c2ccccc12 (stereo not drawn)	?	0	-	?	0	0
COc1ccc(/C=C/C(=O)Nn2cnnc2)cc1	?	0	0	0	0	0
Cc1ccc2oc(-c3cccc(NC(=O)c4sc5c([N+](=O)[O-])cccc5c4Cl)c3)nc2c1	-	-	-	-	0	-
COc1ccc(CNC2CCN(Cc3ccccc3)CC2)cc1	0	0	?	?	0	0
CN(C)/C=C/c1onc(-c2c(F)cccc2Cl)c1C#N	0	109	0	-	0	27
Cc1c(CN2CCc3c([nH]c4ccccc34)C2C2CCCCC2)cnn1C (stereo not drawn)	5.9µM	0	?	0	0	0
NC[C@@H]1O[C@H](O[C@H]2[C@H](O)[C@H](O[C@@H]3O[C@H](CO)[C@@H](O)[C@H](N)[C@@H]3O)[C@@H](N)C[C@H]2N)[C@@H](O)[C@H](O)[C@@H]1O	0	-	0	-	-	-
COc1ccc(-c2nnc(SCC(=O)NC(C)c3ccccc3)o2)cc1 (stereo not drawn)	10.4µM	0	0	0	0	0
CCS(=O)(=O)N1Cc2ccccc2CC1C(=O)Nc1ccc(C)cc1 (stereo not drawn)	-	0	0	0	0	0
SMILES	Pf growth 96h	Shiga toxin inh	Pf growth 48h	NS1 inh	Sm TGR block	Cycloheximide cs
Cc1nn(-c2ccccc2)c(N2CCCC2)c1/C=N/NC(=O)c1cc(-c2cccnc2)nc2ccccc12	?	0	11.7µM	0	0	0
Cc1ccc(-c2nc(S(=O)(=O)c3ccc(C)cc3)c(N3CCCCC3)o2)cc1	-	-	-	-	8.9µM	-
COc1ccc(NC(=O)c2ccc(S(=O)(=O)N3CCCCCC3)cc2)c(OC)c1	13µM	0	0	0	0	0
Cc1c(C)c2c(OCC(=O)NC3CC3)cc3c(c2oc1=O)CCC(C)(C)O3	12µM	0	?	0	0	0
CC(C)COC(=O)c1ccc(NC(=O)C2C3CCC(C3)C2C(=O)O)cc1 (stereo not drawn)	0	74	0	0	0	62
COc1ccc(-n2c(C)cc(=O)[nH]c2=O)cc1	?	0	0	0	0	0
CC(/C=N/NC(=O)CSc1nnc(SCc2ccccc2)s1)=C\c1ccco1	?	0	0	?	?	14
O=C(Nc1cccc(-n2cnnn2)c1)c1cccc(Cl)c1	0	0	0	0	0	0
Cc1ccccc1OCC(O)CN1CCN(CC(O)COc2ccccc2C)CC1 (stereo not drawn)	1.47µM	0	?	-	0	0

Assay outcomes as filed in PubChem BioAssay.
